# Results reported in the supplement of paper PMC6658780.
# Structures can show the parent of a compound that is named as a salt. ± gives the standard deviation of the averaged measurements.
# Tested on: Escherichia coli ATCC BAA-2469
# Experiment: percent growth inhibition of drug + antibiotic vs DMSO control; higher = more growth inhibition
# Method: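 Prestwick drugs tested at 20 uM and 7 uM with an antibiotic at 0.125x MIC (16 mg/L when MIC >128 mg/L) against E. coli ATCC BAA-2469 (NDM-1) in CAMHB, 384-well plates, duplicate runs. Percent growth inhibition was computed from OD600 (24 h minus 0 h) relative to DMSO wells. Drug + DMSO-only wells are also given. […]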
# [1] = antibiotic (0.125x MIC): ciprofloxacin, 7 µM
# [2] = antibiotic (0.125x MIC): ciprofloxacin, 20 µM
# [3] = antibiotic (0.125x MIC): gentamicin, 7 µM
# [4] = antibiotic (0.125x MIC): gentamicin, 20 µM
# [5] = antibiotic (0.125x MIC): meropenem, 7 µM
# [6] = antibiotic (0.125x MIC): meropenem, 20 µM
smiles,measurement,setting,value
C#C[C@]1(OC(C)=O)CC[C@H]2[C@@H]3CCC4=C[C@@H](OC(C)=O)CC[C@@H]4[C@H]3CC[C@@]21C [Ethynodiol diacetate],percent growth inhibition,[1],5.09 ± 12%
same,percent growth inhibition,[2],8.86 ± 3.1%
CS(=O)(=O)c1ccc([C@@H](O)[C@@H](CF)NC(=O)C(Cl)Cl)cc1 [Florfenicol],percent growth inhibition,[1],35.4 ± 4.7%
same,percent growth inhibition,[2],88.8 ± 2.8%
CC(C)(C)C(=O)OCOC(=O)[C@@H]1N2C(=O)[C@@H](/N=C/N3CCCCCC3)[C@H]2SC1(C)C [Pivmecillinam hydrochloride],percent growth inhibition,[1],2.89 ± 3.3%
O=c1[nH]c(=O)n([C@H]2C[C@H](O)[C@@H](CO)O2)cc1C(F)(F)F [Trifluridine],percent growth inhibition,[1],4.99 ± 6.6%
same,percent growth inhibition,[2],25.5 ± 3.5%
same,percent growth inhibition,[3],6.11 ± 0.34%
Nc1nc(F)nc2c1ncn2[C@@H]1O[C@H](CO)[C@@H](O)[C@@H]1O [Fludarabine],percent growth inhibition,[1],36.5 ± 11%
same,percent growth inhibition,[2],58.8 ± 3.8%
same,percent growth inhibition,[3],31.6 ± 1.3%
same,percent growth inhibition,[4],65.8 ± 12%
same,percent growth inhibition,[5],28.2 ± 5.7%
same,percent growth inhibition,[6],64.4 ± 8%
CO[C@H]1/C=C/O[C@@]2(C)Oc3c(C)c(O)c4c(O)c(c5c(nc6cc(C)ccn65)c4c3C2=O)NC(=O)/C(C)=C\C=C\[C@H](C)[C@H](O)[C@@H](C)[C@@H](O)[C@@H](C)[C@H](OC(C)=O)[C@@H]1C [Rifaximin],percent growth inhibition,[2],99.44 ± 0.47%
same,percent growth inhibition,[3],68.8 ± 13%
same,percent growth inhibition,[5],94.7 ± 4.2%
same,percent growth inhibition,[6],99 ± 1.7%
CO[C@H]1/C=C/O[C@@]2(C)Oc3c(C)c(O)c4c(O)c(c(/C=N/N5CCN(C6CCCC6)CC5)c(O)c4c3C2=O)NC(=O)/C(C)=C\C=C\[C@H](C)[C@H](O)[C@@H](C)[C@@H](O)[C@@H](C)[C@H](OC(C)=O)[C@@H]1C [Rifapentine],percent growth inhibition,[2],99.9 ± 4.6%
same,percent growth inhibition,[6],96.3 ± 5.3%
NC(=O)N/N=C/c1ccc([N+](=O)[O-])o1 [Nitrofural],percent growth inhibition,[3],8.48 ± 6.7%
same,percent growth inhibition,[5],4.64 ± 4%
Oc1c(Cl)cc(Cl)c2cccnc12 [Chloroxine],percent growth inhibition,[3],40 ± 13%
same,percent growth inhibition,[4],112 ± 19%
O=C1CN(/N=C/c2ccc([N+](=O)[O-])o2)C(=O)N1 [Nitrofurantoin],percent growth inhibition,[3],6.28 ± 5.3%
same,percent growth inhibition,[5],2.1 ± 2.9%
CC(=O)c1ccc2c(c1)N(CCCN1CCC(CCO)CC1)c1ccccc1S2 [Piperacetazine],percent growth inhibition,[3],2.86 ± 2.4%
CCN(CC)CCNC(=O)c1cc(Br)c(N)cc1OC [Bromopride],percent growth inhibition,[3],1.42 ± 2.4%
Oc1c(Cl)cc(Cl)c(Cl)c1Cc1c(O)c(Cl)cc(Cl)c1Cl [Hexachlorophene],percent growth inhibition,[3],21.4 ± 16%
Cc1cc(/C=C/c2ccc3cc(N(C)C)ccc3[n+]2C)c(C)n1-c1ccccc1 [Pyrvinium pamoate],percent growth inhibition,[3],13.6 ± 14%
same,percent growth inhibition,[5],11.6 ± 17%
same,percent growth inhibition,[6],18 ± 14%
CCC[C@@H]1C[C@@H](C(=O)N[C@@H]([C@H]2O[C@H](SC)[C@H](O)[C@@H](O)[C@H]2O)[C@H](C)Cl)N(C)C1 [Clindamycin hydrochloride],percent growth inhibition,[5],13.3 ± 0.73%
same,percent growth inhibition,[6],42.6 ± 12%
Cc1cc(N)c2ccccc2[n+]1CCCCCCCCCC[n+]1c(C)cc(N)c2ccccc21 [Dequalinium dichloride],percent growth inhibition,[5],-1.34 ± 1.8%
same,percent growth inhibition,[6],34.5 ± 0.8%
CC[C@H]1OC(=O)[C@H](C)[C@@H](O[C@H]2C[C@@](C)(OC)[C@@H](O)[C@H](C)O2)[C@H](C)[C@@H](O[C@@H]2O[C@H](C)C[C@H](N(C)C)[C@H]2O)[C@](C)(O)C[C@@H](C)CN(C)[C@H](C)[C@@H](O)[C@]1(C)O [Azithromycin],percent growth inhibition,[5],20.7 ± 7.2%
same,percent growth inhibition,[6],50.1 ± 20%
CCCCCCCCCCCCCCCC[N+](C)(C)CCN(Cc1ccc(OC)cc1)c1ncccn1 [Thonzonium bromide],percent growth inhibition,[5],-2.72 ± 5.5%
same,percent growth inhibition,[6],34.1 ± 20%
